The sample as a whole holds a higher share of hits than the screen did.
Cycloheximide cs = Cycloheximide Counterscreen for Small Molecule Inhibitors of Shiga Toxin | max response, % | AID 2314, 2010 | cell reporter, cycloheximide protein synthesis inhibition counterscreen | hit rate 12% among 300,000; in the data active = max response mostly above about 13%, no sharp cut-off; inactive = mostly below about 14%; note: read at 38.3 µM for the half of the compounds with a filed dose; 0% is about no effect
AmpC no deterg = qHTS Inhibitors of AmpC Beta-Lactamase (assay without detergent). AmpC nitrocefin hydrolysis, absorbance 480 nm, 0.0001% Triton. P00811. hit rate 0.52% among 330,000. Potency, µM (series often up to 57.1 µM), for inactives: at the highest dose activity change, negative = inhibition, usual class: inhibitors. AID 485341, 2010;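 note: potency is the fitted concentration of half-maximal effect; plate controls were no compound for no effect and no enzyme for full effect; nearly all actives have a fitted effect of over 20% in size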
Target sequence (P00811 whole entry, looked up): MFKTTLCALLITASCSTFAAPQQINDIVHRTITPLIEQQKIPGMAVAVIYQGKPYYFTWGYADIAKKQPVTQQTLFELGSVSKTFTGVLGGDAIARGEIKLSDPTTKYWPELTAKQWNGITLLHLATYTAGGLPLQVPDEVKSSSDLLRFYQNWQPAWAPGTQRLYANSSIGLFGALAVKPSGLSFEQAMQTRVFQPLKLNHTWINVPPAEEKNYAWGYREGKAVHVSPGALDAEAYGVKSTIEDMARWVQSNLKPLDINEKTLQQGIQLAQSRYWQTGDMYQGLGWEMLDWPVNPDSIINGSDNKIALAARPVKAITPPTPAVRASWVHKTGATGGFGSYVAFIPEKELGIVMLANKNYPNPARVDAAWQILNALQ
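AmpC (5.3 nM in the dispensed reagent) in 20 mM phosphate pH 7.0 with 0.01% (detergent screen) or 0.0001% Triton X-100 was preincubated with compounds for 15 min at room temperature. Nitrocefin was then added from an 800 uM solution, and hydrolysis was followed at 480 nm.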
Shiga toxin inh = A qHTS for Small Molecule Inhibitors of Shiga Toxin; Vero cells, Shiga toxin protein synthesis inhibition reporter; inhibition, % at 38.7 µM; hit rate 9.2% among 290,000; in the data active = inhibition mostly above about 28%, no sharp cut-off; inactive = mostly below about 43%; note: 0% is about no effect
AMA1 RON2 block = qHTS for Inhibitors of AMA1-RON; Towards Development of Antimalarial Drug Lead: Primary Screen; Plasmodium falciparum AMA1 (3D7) - RON2 peptide interaction; AlphaScreen AMA1-biotinylated RON2 peptide binding; Potency, µM (highest dose often 58.2 µM), without a hit: top-dose activity change, negative = inhibition, usual class: inhibitors; hit rate 0.2% among 360,000;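 note: potency is the fitted concentration of half-maximal effect; 0% = vehicle wells and -100% = peptide control; nearly all actives have a fitted effect of over 45% in size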
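AMA1 (3D7) with his tag at 25 nM final met compounds first, then biotinylated RON2 peptide at 25 nM; detection used donor plus acceptor beads, 10 µg/mL apiece, read by AlphaScreen after 30 min at room temperature.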
SARS PLP yeast = qHTS of Yeast-based Assay for SARS-CoV PLP; S. cerevisiae expressing SARS-CoV PLpro, growth rescue; Potency, µM (highest dose often 32.9 µM), inactives show top-dose activity, positive = growth rescue, most hits filed as activators; hit rate 0.19% among 330,000; AID 485353, 2010; calls by dose curve; note: potency is the fitted concentration of half-maximal effect; 0% is about no effect; nearly all actives have a fitted effect of over 55% in size
AmpC inh detg = qHTS Inhibitors of AmpC Beta-Lactamase (assay with detergent) | P00811 | AmpC hydrolysis of nitrocefin, absorbance 480 nm, 0.01% Triton | Potency, µM (doses to about 114 µM), for inactives: at the top dose activity change, negative = inhibition, actives largely listed as inhibitors | hit rate 0.041% among 370,000;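 note: potency is the fitted concentration of half-maximal effect; 0% = no-compound wells and -100% = no-enzyme wells; nearly all actives have a fitted effect of over 25% in size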
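AmpC (5.3 nM in the dispensed reagent) in 20 mM phosphate pH 7.0 with 0.01% (detergent screen) or 0.0001% Triton X-100 was preincubated with compounds for 15 min at room temperature. Nitrocefin was then added from an 800 uM solution, and hydrolysis was followed at 480 nm.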
An asterisk follows results filed as active. Unless noted, calls come from the whole dose curve; as a rule, active = well fitted curve in the direction sought with a large enough effect; inconclusive = small, poorly fitted or top-dose-only effect, or another doubt; inactive = no such curve, though single readings can be large; an effect the other way counts as inactive or inconclusive.

Cn1c(/C=C/c2ccccc2[N+](=O)[O-])nc2ccccc2c1=O was read as Cycloheximide cs 9.2*, AmpC no deterg -2%, Shiga toxin inh 33, AMA1 RON2 block 1%, SARS PLP yeast -9% and AmpC inh detg -11%.
Screening COc1ccc(CN2C[C@H]3CCCN3c3cc(Br)ccc3S2(=O)=O)cc1 returned AmpC no deterg 20µM*, AMA1 RON2 block 2% and SARS PLP yeast 0%.
For CCCC(=O)Nc1nc(-c2ccccc2)c(CC)s1 the results were Cycloheximide cs -5, AmpC no deterg -27%, Shiga toxin inh 1, AMA1 RON2 block -18%, SARS PLP yeast -1% and AmpC inh detg 3%.
`S=c1[nH]nc(Cn2c(-c3ccccn3)nc3ccccc32)n1-c1ccc2c(c1)OCCO2` gave Cycloheximide cs 62*, AmpC no deterg -29%, Shiga toxin inh 85*, AMA1 RON2 block 75%, SARS PLP yeast -2% and AmpC inh detg -7%.
Screening N#Cc1ccccc1NC(=O)CN1CCN(Cc2ccccc2)CC1 returned Cycloheximide cs -3, AmpC no deterg 1%, Shiga toxin inh 3, AMA1 RON2 block 7%, SARS PLP yeast 2% and AmpC inh detg inconclusive.
Screening COc1ccc(OCc2cc(C(=O)NCc3cccc(C)n3)no2)c(Cl)c1 returned Cycloheximide cs 61*, AmpC no deterg 46%, Shiga toxin inh 138*, AMA1 RON2 block 7%, SARS PLP yeast -11% and AmpC inh detg 0%.
CN(C(=O)COC(=O)c1cn(-c2ccccc2)nc1-c1ccccc1)C1CCS(=O)(=O)C1 (centres undefined) was read as Cycloheximide cs 9, AmpC no deterg 222%, Shiga toxin inh 8, AMA1 RON2 block 21%, SARS PLP yeast 8% and AmpC inh detg 2%.
For CN1CCN(C2CN(Cc3cn(Cc4ccccc4F)nn3)S(=O)(=O)C2)CC1 (centres undefined) the results were AMA1 RON2 block 10%.
For c1cc(Nc2cccc3nccnc23)c2nccnc2c1 the results were Cycloheximide cs -2, AmpC no deterg -19%, Shiga toxin inh -9, AMA1 RON2 block 47%, SARS PLP yeast 0% and AmpC inh detg 5%.
For Cc1cc2c(s1)c1c(C)nn(Cc3ccc(F)cc3)c(=O)c1n2C the results were AmpC no deterg -23%, SARS PLP yeast 4% and AmpC inh detg 3%.
For COc1ccc(CNC(=S)Nc2cccc(C)c2)cc1 the results were Cycloheximide cs 4, AmpC no deterg -28%, Shiga toxin inh -12, AMA1 RON2 block 6%, SARS PLP yeast 29% and AmpC inh detg -13%.
`COc1ccccc1NC(=O)c1ccc(S(=O)(=O)NCc2ccco2)cc1` gave Cycloheximide cs 38*, AmpC no deterg -51%, Shiga toxin inh 103*, AMA1 RON2 block 9%, SARS PLP yeast -5% and AmpC inh detg -2%.
For COc1ccc(-c2noc(CN(C)Cc3ccc(C)o3)n2)cc1 the results were Cycloheximide cs 11*, AmpC no deterg 14%, Shiga toxin inh 35*, AMA1 RON2 block 6%, SARS PLP yeast inconclusive and AmpC inh detg -2%.
For CCOC(=O)CC1COCCN1C(=O)c1cc(COc2ccc(F)cc2Cl)on1 (centres undefined) the results were Cycloheximide cs 39*, AmpC no deterg 135%, Shiga toxin inh 61*, AMA1 RON2 block 1%, SARS PLP yeast -5% and AmpC inh detg 1%.
COc1ccc(CCC(=O)Nc2ccc(Br)cn2)cc1 was read as Cycloheximide cs 38*, AmpC no deterg -12%, Shiga toxin inh 78, AMA1 RON2 block -4%, SARS PLP yeast 4% and AmpC inh detg -7%.
For c1coc(Cn2c(-c3ccco3)nc3ccccc32)c1 the results were Cycloheximide cs 17*, AmpC no deterg -24%, Shiga toxin inh 45*, AMA1 RON2 block -10%, SARS PLP yeast -3% and AmpC inh detg -8%.
Nc1ccc2nn(-c3cc([N+](=O)[O-])ccc3O)nc2c1 was read as Cycloheximide cs 7, AmpC no deterg -11%, Shiga toxin inh -3, AMA1 RON2 block 18%, SARS PLP yeast 0% and AmpC inh detg 3%.
`CCOC(=O)c1[nH]c2ccc(OC)cc2c1NC(C)=O` gave Cycloheximide cs -5, AmpC no deterg 2%, Shiga toxin inh -19, AMA1 RON2 block -1%, SARS PLP yeast 11% and AmpC inh detg 8%.
Screening COc1ccc(C(=O)Nc2ccc(NC(=O)c3cccs3)cc2)cc1[N+](=O)[O-] returned Cycloheximide cs -4, AmpC no deterg -24%, Shiga toxin inh -3, AMA1 RON2 block -1%, SARS PLP yeast -3% and AmpC inh detg -11%.
Screening COc1ccc(NC(=O)Cc2ccc(C)cc2)c([N+](=O)[O-])c1 returned Cycloheximide cs 8, AmpC no deterg -13%, Shiga toxin inh 26, AMA1 RON2 block -17%, SARS PLP yeast -10% and AmpC inh detg 6%.
`CCCC(C(=O)NCc1ccc(OC)cc1)N(Cc1ccco1)C(=O)c1snc(C(N)=O)c1N` (centres undefined) gave Cycloheximide cs -3, AmpC no deterg -11%, Shiga toxin inh -25, AMA1 RON2 block 18%, SARS PLP yeast -3% and AmpC inh detg -15%.
N#Cc1nc(COc2ccc(Cl)cc2Cl)oc1N1CCOCC1 was read as Cycloheximide cs 29*, AmpC no deterg 54%, Shiga toxin inh 35*, AMA1 RON2 block inconclusive, SARS PLP yeast -14% and AmpC inh detg -14%.
COc1ccc(NC(=O)CCCC(=O)c2ccccc2)c(OC)c1 was read as Cycloheximide cs 16*, AmpC no deterg -18%, Shiga toxin inh 21, AMA1 RON2 block -7%, SARS PLP yeast -1% and AmpC inh detg -2%.
For COC(=O)c1ccc(COc2ccc(/C=N/N3CCN(C)CC3)cc2)cc1 the results were Cycloheximide cs 56*, AmpC no deterg -13%, Shiga toxin inh 155*, AMA1 RON2 block -12%, SARS PLP yeast 1% and AmpC inh detg -3%.
COC(=O)C1=C(C)NC(C)=C(C(=O)OCC(C)C)C1c1ccccc1[N+](=O)[O-] (centres undefined) was read as AMA1 RON2 block 14µM*.
For O=Nc1c(O)n(Cc2ccc(Cl)c(Cl)c2)c2ccccc12 the results were Cycloheximide cs -5, AmpC no deterg 2.5µM*, Shiga toxin inh -17, AMA1 RON2 block -21%, SARS PLP yeast -23% and AmpC inh detg -7%.
